{"source": "patent US20040110161", "about": "“Method for detecting mutations in nucleotide sequences” (published 2004)", "binders": {"B1": {"name": "MSH AT (dsDNA)", "DNA 1": "AACCTTTCTCCAAAATGGCTGGTCGTACATATGGAACAG", "DNA 2": "ACCTGTTCCATATGTACGACCAGCCATTTTGGAGAAAGG"}, "B2": {"name": "p53 AT (dsDNA)", "DNA 1": "AAAGTTCCTGCATGGGCGGCATGAACCGGAGGCCCATC", "DNA 2": "AGGATGGGCCTCCGGTTCATGCCGCCCATGCAGGAACT"}, "B3": {"name": "Rb AT (dsDNA)", "DNA 1": "AAATAAGATCAAATAAAGGTGAATCTGAGAGCCATGCAA", "DNA 2": "CCTTGCATGGCTCTCAGATTCACCTTTATTTGATCTTAT"}, "B4": {"name": "APC AT (dsDNA)", "DNA 1": "AAGATCTTCAGCTGACCTAGTTCCAATCTTTTCTTTTAT", "DNA 2": "AAATAAAAGAAAAGATTGGAACTAGGTCAGCTGAAGATC"}, "B5": {"name": "Met AT (dsDNA)", "DNA 1": "AACTATAGTATTCTTTATCATACATGTCTCTGGCAAGAC", "DNA 2": "TGGTCTTGCCAGAGACATGTATGATAAAGAATACTATAG"}, "B6": {"name": "Brc AT (dsDNA)", "DNA 1": "AAATGTTATTACGGCTAATTGTGCTCACTGTACTTGGAA", "DNA 2": "CATTCCAAGTACAGTGAGCACAATTAGCCGTAATAACAT"}, "B7": {"name": "bcl AT (dsDNA)", "DNA 1": "AAGGTCGCGGGATGCGGCTGGATGGGGCGTGTGCCCGGG", "DNA 2": "AGCCCGGGCACACGCCCCATCCAGCCGCATCCCGCGACC"}}}
{"molecular_target": "T1, MutS (Cy5-labeled) (Escherichia coli, UniProt P23909 P23909:1-853)", "T1 sequence": "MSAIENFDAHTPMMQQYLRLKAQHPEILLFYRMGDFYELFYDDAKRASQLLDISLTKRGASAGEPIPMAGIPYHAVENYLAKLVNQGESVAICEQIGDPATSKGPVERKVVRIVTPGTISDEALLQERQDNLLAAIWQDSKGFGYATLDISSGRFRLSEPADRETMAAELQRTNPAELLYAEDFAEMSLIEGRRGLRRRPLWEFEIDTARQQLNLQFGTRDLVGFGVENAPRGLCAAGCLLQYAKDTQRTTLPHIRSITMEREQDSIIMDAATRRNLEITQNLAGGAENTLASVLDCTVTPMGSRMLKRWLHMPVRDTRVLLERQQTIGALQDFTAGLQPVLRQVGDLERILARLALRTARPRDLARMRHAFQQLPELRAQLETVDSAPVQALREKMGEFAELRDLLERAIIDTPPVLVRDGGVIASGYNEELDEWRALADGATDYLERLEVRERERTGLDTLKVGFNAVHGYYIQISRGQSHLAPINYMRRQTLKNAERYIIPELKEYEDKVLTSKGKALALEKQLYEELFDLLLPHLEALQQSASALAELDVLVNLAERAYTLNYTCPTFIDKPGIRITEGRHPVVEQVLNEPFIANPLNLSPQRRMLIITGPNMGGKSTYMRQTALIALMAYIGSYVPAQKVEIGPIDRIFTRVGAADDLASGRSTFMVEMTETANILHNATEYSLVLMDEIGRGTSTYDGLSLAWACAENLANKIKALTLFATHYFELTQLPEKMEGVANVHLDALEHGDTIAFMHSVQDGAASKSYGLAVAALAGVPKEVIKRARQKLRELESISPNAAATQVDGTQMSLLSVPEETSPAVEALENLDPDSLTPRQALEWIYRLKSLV", "experiment": "agarose chip", "details": "tags: Cy5 nonspecific amine label; also Gene Check unlabeled in EMSA; label: 5'-biotin, 5'-Cy3", "units": {"binding signal": "fluorescence units"}}
{"binder": "B1", "binding signal": 45.9}
{"binder": "B2", "binding signal": 48.7}
{"binder": "B3", "binding signal": 59.6}
{"binder": "B4", "binding signal": 40.5}
{"binder": "B5", "binding signal": 46.3}
{"binder": "B6", "binding signal": 52.4}
{"binder": "B7", "binding signal": 51.2}
